The values that follow come from PubChem BioAssay AID2501 (Southern Research Specialized Biocontainment Screening …, 2010).

Broadly, the inhibition is the drop in the measured response relative to a control, in per cent. One may read the IC50 as the point on the concentration scale where inhibition reaches its midpoint.

Values joined by “and” are separate entries in the source; they are usually repeats but may differ in a detail not shown here. Equal entries are not always repeated. Out of some 2,200 compounds screened, about 1,200 (55%) were called active. Cut-off not given; nearly all actives show IC50 up to about 92 µM. The set was probably picked from earlier hits. Some of the results follow.

This experiment can be described thus: counter assay for TAg ATPase ADP read-out – biochemical, ADP-Hunter, fluorescence, counter-screen (AID 2501).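 Further: purified T antigen ATPase.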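 On inhibition: 0% = enzyme with vehicle and 100% = reference inhibitor wells; higher means more inhibition.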 The following applies: series mostly up to 100 µM; inhibition: at the top concentration. In general terms: A counterscreen serves to expose hits that act by an unwanted route or on another target.
Consider `CCCSc1nc(O)c(C(c2ccc(OC)c(O)c2)c2c(O)nc(SCCC)n(C)c2=O)c(=O)n1C`, for which the “inhibition” value was -8.35% (inactive). Still for that read-out and setting: next, `Nc1ccc(-n2nncc2-c2ccc(Cl)cc2)cc1`: 28.3% (inactive).

For the compound `COc1cc(/C=C2\SC(N)=NC2=O)ccc1O`, the IC50 is 4.85 µM (active). With `O=C(Nc1ccc(O)cc1)/C(=C\c1ccncc1)NC(=O)c1ccccc1`, the IC50 was 10.7 µM (active). For `O=C1NC(=NCc2ccccc2)S/C1=C/c1ccc(O)cc1`, the IC50 is 8.9 µM (active). In the case of `S=c1[nH]nc(-c2n[nH]c3c2CCC3)n1/N=C/C=C/c1ccco1`, the concentration for half-maximal inhibition (IC50) is 28.2 µM (active). Still for that read-out and setting: next, `Oc1ccc(NC(=S)Nc2ccccc2)cc1`: 4.74 µM (active) and 4.32 µM (active). The same measure, in the same setting: to `CCOc1ccc(NCc2cccn2-c2nnc(N3CCC(C(=O)NCCCN4CC(C)CC(C)C4)CC3)s2)cc1` (configuration not stated) belongs 7.15 µM (active).

As for `O=C(CCS(=O)(=O)c1ccc(Cl)cc1)Oc1ccc2c(c1)OCO2`, the IC50 is 78 µM (active). With `CN=c1scc(-c2ccco2)n1/N=C/c1ccc(O)c(O)c1`, the half-maximal inhibitory concentration (IC50) was 8.2 µM (active). On to `O=C(NN1C(=O)/C(=C/C=C/c2ccco2)SC1=S)c1ccccc1O`, for which the “inhibition” value is -28.5% (inactive). Still for that read-out and setting: to `Cc1cc(C)c(S(=O)(=O)Nc2cc(SCC(=O)O)c(O)c3ccccc23)cc1C` belongs -494% (inactive).

With `CCCCNC(=O)c1sc(=S)n2c1[nH]c(=O)c1ccccc12`, the IC50 is 57.9 µM (active). Same read-out and setting: next, `CCOc1cc(/C=N/n2cnnc2)ccc1O`: 6.86 µM (active).

As to `O=C(N/N=C/C=C\c1ccco1)c1ccccn1`, the “inhibition” value was -15.2% (inactive). For the compound `COc1ccc(OC)c(/C=N/NC(=O)CCc2ccc(O)c(O)c2)c1`, the IC50 is 40.4 µM (active).

In the case of `CCCC[C@@H]1CN=C(N)N1CCc1cc(C(F)(F)F)cc(C(F)(F)F)c1`, the “inhibition” value is 16.9% (inactive). Still for that read-out and setting: to `O=C(CCN1C(=O)C2CCCCC2C1=O)N1CCN(S(=O)(=O)c2cccc(F)c2)CC1` (configuration not stated) belongs -19.8% (inactive). `Cc1nonc1C1CCCN1C(=O)c1cc(COc2ccc(F)cc2F)on1` (configuration not stated): the “inhibition” value is -6.07% (inactive). Take `Cc1c(CC(=O)N2CCN(C(=O)C3COc4ccccc4O3)CC2)c(=O)oc2c(O)c(O)ccc12` (configuration not stated): the IC50 is 5.3 µM (active). Take `Cc1cc(/C=C(\C#N)C(=O)NC2CCCCCC2)c(C)n1C`: the “inhibition” value was -11.6% (inactive).

`C[C@@H](NC(=O)/C(C#N)=C/c1ccc(O)c(O)c1)c1ccccc1`: the IC50 was 4.73 µM (active).

Regarding `CC(c1ccncn1)N(C)Cc1nc(Cc2ccccc2F)no1` (configuration not stated), the “inhibition” value is -33.4% (inactive). As for `O=C(NN1C(=O)/C(=C/c2cc([N+](=O)[O-])ccc2O)SC1=S)c1ccccc1O`, the “inhibition” value was -3.7% (inactive). Still for that read-out and setting: next, `O=C(Nc1ccccc1F)c1coc(=O)c(Br)c1`: -18.9% (inactive); `O=C1ON=C(c2ccccc2)/C1=C/c1ccc(OS(=O)(=O)c2ccccc2)cc1`: 21.3% (inactive).

In the case of `CNS(=O)(=O)c1cc(NC(=O)CCCNC(=O)c2ccc(Cl)cc2)ccc1C`, the “inhibition” value is 7.77% [at 50 µM] (inactive). Still for that read-out and setting: to `O=C(CCCN1C(=O)/C(=C\c2ccco2)SC1=S)Nc1ccc(O)cc1C(=O)O` belongs 18% (inactive); to `CC(/C=C1\SC(=S)N(CCCC(=O)Nc2ccc(C(=O)O)c(O)c2)C1=O)=C\c1ccccc1`, -5.4% (inactive). Consider `COc1ccccc1CN(C(=O)CNC(=O)c1ccco1)C(C(=O)NCC1CCCO1)c1ccc(OC)c(OC)c1` (configuration not stated), for which the “inhibition” value is -33.5% (inactive). On to `CCOC(=O)C1=C(O)/C(=C/c2cccc(OC)c2O)N=C1C`, for which the IC50 was 7.3 µM (active). The same measure, in the same setting: to `O=C1NN(c2ccccc2)C(=O)/C1=C\c1coc2ccc(O)cc2c1=O` belongs 10.7 µM (active). As to `CCOC(=O)C1=C(C)N(c2ccccc2)C(=O)/C1=C\c1ccc(O)c(OC)c1`, the “inhibition” value is -43.5% (inactive). For the compound `Nc1n[nH]c(=S)n1/N=C1/C(=O)Nc2ccccc21`, the IC50 was 9.5 µM (active). Consider `O=C(O)c1cc(S(=O)(=O)O)cc(Nc2c3ccccc3nc3ccccc23)c1O`, for which the IC50 is 14.7 µM (active). As to `Cc1ccc(NC(=O)CN2C(=O)N/C(=C/c3cc(C)n(-c4cccc(C(=O)O)c4)c3C)C2=O)cc1`, the “inhibition” value was -2.73% (inactive).

For the compound `Cc1nc(N)sc1N=Nc1c(C)n(C)n(-c2ccccc2)c1=O`, the IC50 was 10.3 µM (active). On the same count and under the same terms, to `CCSC1(SCC)N=C(N)C2(C#N)C(c3ccc(OC)c(OC)c3OC)C12C#N` (configuration not stated) belongs 96.4 µM (active). As to `COc1cc(/C=N/n2c(-c3n[nH]c4c3CCC4)n[nH]c2=S)cc(OC)c1O`, the 50% inhibitory concentration (IC50) is 8.78 µM (active). For the compound `CN(C)c1nn(C(=O)Nc2ccc(Cl)cc2Cl)cc1-c1ccccc1`, the IC50 is 14.8 µM (active). On the same count and under the same terms, next, `CC(C)(C)NC(=O)NC(=O)CN1CCN(c2ccc(O)cc2)CC1`: 4.89 µM (active); `CCOC(=O)C1=C(O)/C(=C\c2ccc(O)c(OCC)c2)N=C1C`: 9.47 µM (active). As for `O=C(CSc1nc2ccccc2o1)N/N=C/c1ccc(O)c(O)c1`, the IC50 is 7.74 µM (active). In the case of `CN(C)c1ccc(NC(=O)CSc2nc3c(c(=O)[nH]2)CCCC3)cc1`, the IC50 is 2.47 µM (active). Still for that read-out and setting: to `COc1cc(/C=N/N2C(=O)CSC2=S)cc(Br)c1O` belongs 13.3 µM (active). The same measure, in the same setting: to `O=C(NCc1ccco1)C1CC(=O)N(c2ccc(O)cc2)C1` (configuration not stated) belongs 6.48 µM (active). Take `CCOC(=O)C1=C(C)NC(=S)NC1c1ccc(OC(=O)c2ccco2)cc1` (configuration not stated): the “inhibition” value was 27.4% (inactive). Take `O=C(CSc1nc2ccccc2c(=O)[nH]1)c1ccc(O)c(O)c1`: the half-maximal inhibitory concentration (IC50) was 9.7 µM (active). In the case of `O=C(O)c1ccccc1-c1c2cc(I)c(=O)c(I)c-2oc2c(I)c(O)c(I)cc12`, the “inhibition” value was -1.2% (inactive).

For the compound `CNc1n[nH]c(=S)s1`, the IC50 was 92.7 µM (active).

Consider `Cc1ccc(S(=O)(=O)Nc2c(O)ccc3ccccc23)cc1`, for which the IC50 is 70.6 µM (active). For `CCOC(=O)N1CCN(c2ccc(O)cc2)CC1`, the IC50 is 4.16 µM (active). For `CCC(=O)N1CCc2cc(S(=O)(=O)N(C)c3ccc(OC)cc3OC)ccc21`, the “inhibition” value is 22.4% (inactive). For `COc1ccc(NC2CCCN(C(=O)CCCn3cncn3)C2)cc1` (configuration not stated), the IC50 was 11.5 µM (active). The same measure, in the same setting: to `Nc1c(O)cccc1C(=O)O` belongs 7.18 µM (active).

For `COc1cc(/C=N/Nc2nc3ccccc3[nH]2)cc(OC)c1O`, the IC50 is 6.33 µM (active). Consider `CCc1ccc(OCc2nnc(SCC(=O)Nc3cccc(C(=O)N4CCOCC4)c3)o2)cc1`, for which the “inhibition” value is -25.4% (inactive). For `CCCCN1C(=O)/C(=C(/C#N)C(N)=O)c2ccccc21`, the “inhibition” value was 8.13% (inactive). For `COc1ccc(CC(=O)N/N=C(\C)CC(=O)Nc2ccc(N(C)C)cc2)cc1OC`, the IC50 is 3.9 µM (active). Still for that read-out and setting: to `COC(=O)/C(=C/Nc1ccc(O)cc1)[N+](=O)[O-]` belongs 3.8 µM (active); to `O=C(N/N=C/c1ccc(O)c(O)c1)c1cccc(S(=O)(=O)N2CCCCC2)c1`, 10.5 µM (active). Consider `CC(=O)N(c1ccc2oc(=O)sc2c1)S(=O)(=O)c1ccccc1`, for which the IC50 is 62.1 µM (active). Regarding `CCOC(=O)N1[C@@H]2C=C(C)[C@@H]2[C@@H]2[C@@H](C)C(=O)N21`, the “inhibition” value was 12% (inactive).

For `COc1ccc(O)c(C(=O)C2c3ccccc3C(=O)N2c2ccc(C)cc2)c1` (configuration not stated), the “inhibition” value is -11.1% (inactive).

As to `Cc1cc(C)cc(-n2nnc(C(=O)NCc3ccccc3)c2N)c1`, the “inhibition” value was -17.4% (inactive). The same measure, in the same setting: next, `CC(C)C(C(=O)O)N1C(=O)/C(=C/C=C/c2ccco2)SC1=S` (configuration not stated): -26.3% (inactive). Still for that read-out and setting: next, `O=C(CCO)c1ccc(O)cc1`: 9.16% (inactive).

`COc1ccc(NC2CCCN(C(=O)c3ccncc3)C2)cc1` (configuration not stated): the IC50 was 12 µM (active). With `COc1cc(/C=N/NC(=O)c2cnccn2)ccc1O`, the IC50 is 3.09 µM (active). Consider `CCCSC1=N/C(=C\C=C\c2ccco2)C(=O)S1`, for which the “inhibition” value was 13.2% (inactive). In the case of `Cc1ccc([C@@H]2[C@@H]3C(=O)N(c4ccccc4)C(=O)[C@@H]3[C@]3(C)C(=O)N(Cc4ccccn4)CC(=O)N23)o1`, the “inhibition” value is -36.8% (inactive). Turning to `O=Nc1c(-c2cccc([N+](=O)[O-])c2)nc2ncccn12`, the “inhibition” value is -14.4% (inactive). Same read-out and setting: next, `O=C(/C=C/c1ccco1)NCC1OCCc2ccccc21` (configuration not stated): -30.4% (inactive). As to `O=C(/C=C/c1ccc(Br)o1)NCc1ccccc1`, the “inhibition” value was 0.14% (inactive). Same read-out and setting: to `Cc1ccc(-c2cc(C(=O)NCc3ccco3)c3ccccc3n2)o1` belongs -48.7% (inactive); to `O=C(Cn1c(=O)n(Cc2ccco2)c(=O)c2c3c(sc21)CCCCC3)c1ccccc1`, -11.9% (inactive). With `CCOC(=O)c1ccc(S(=O)(=O)Nc2nc3cc(S(=O)(=O)NC4=NCCCCC4)ccc3s2)cc1`, the “inhibition” value is -36.8% (inactive). Turning to `O=C(/C=C/c1cccc(Cl)c1)c1ccc([N+](=O)[O-])o1`, the “inhibition” value is -11.4% (inactive). Same read-out and setting: to `O=c1[nH]c2cc3c(cc2cc1C(c1nnnn1CC1CCCO1)N1CCCCCC1)OCCO3` (configuration not stated) belongs -71.6% (inactive).

Turning to `c1coc(-c2nnc(-c3ccco3)nn2)c1`, the “inhibition” value is 12.1% (inactive). Regarding `Cc1ccc(C)n1-c1cccc(C(=O)O)c1`, the “inhibition” value was -51.9% (inactive).

With `Cc1cc(F)ccc1S(=O)(=O)N(C(=O)c1ccncc1)c1ccc(OC(=O)c2ccncc2)cc1`, the IC50 is 48.3 µM (active).

Turning to `Cc1csc(N/N=C/c2ccc(O)c([N+](=O)[O-])c2)n1`, the half-inhibitory concentration (IC50) is 13.2 µM (active). Turning to `O=[N+]([O-])c1ccc(N2CCN(c3ccc(O)cc3)CC2)cn1`, the IC50 was 5.49 µM (active). For the compound `Cc1c(NC(=O)c2cnn3c2NC(c2ccccc2)CC3C(F)(F)F)c(=O)n(-c2ccccc2)n1C` (configuration not stated), the “inhibition” value was -5.94% (inactive). The same measure, in the same setting: to `Cn1ncc2nnn(-c3ccccc3)c(=O)c21` belongs -9.11% (inactive).

As to `COC(C(=O)N/N=C(\C)CC(=O)Nc1ccc(N(C)C)cc1)c1ccccc1` (configuration not stated), the concentration for half-maximal inhibition (IC50) is 6.98 µM (active). Same read-out and setting: next, `COc1cccc(CN2CCN(Cc3nc(-c4cccs4)oc3C)CC2CCO)c1` (configuration not stated): < 1.56 µM (active). For `COc1ccccc1-n1cc(CN2CCN(C3CCCCC3)C(CCO)C2)cn1` (configuration not stated), the “inhibition” value was 8.82% (inactive).

In the case of `C(=Nc1ccc(Nc2ccccc2)cc1)c1ccc2ccccc2c1`, the IC50 is 6.4 µM (active). Still for that read-out and setting: to `CC(=O)Oc1cc2oc(=O)cc(C)c2cc1OC(C)=O` belongs 10.8 µM (active); to `C/C(=N/NC(=O)Cc1c(C)[nH][nH]c1=O)c1ccc(O)cc1`, 9.47 µM (active); to `COc1cc(/C=N/Nc2nncn2/N=C/c2ccc(O)c(OC)c2)ccc1O`, 4.48 µM (active). As for `CC(=O)Nc1cccc(NC(=O)COc2ccc3c(c2)OCO3)c1`, the “inhibition” value is 19.8% (inactive).

With `CCCOc1ccc(Cc2nn3c(=O)/c(=C/c4ccco4)sc3nc2=O)cc1`, the “inhibition” value was -9.71% (inactive).

Regarding `CC1=C/C(=N\OS(=O)(=O)c2ccccc2)C(C(C)C)=CC1=O`, the “inhibition” value is -18.8% (inactive). On the same count and under the same terms, to `Cc1ccc2c(c1)C1C=CCC1C(C(=O)O)N2` (configuration not stated) belongs -35.9% (inactive).
